Only some compounds are listed: those with a hit (about 2.8% of all), similar ones and a draw of the others.
Fam108B inh: mouse Fam108B serine hydrolase inhibitors, primary screen, counter-screen for RBBP9 inhibitor project, biochemical, fluorescence polarization; AID 1947, 2009; inhibition, % at 9.51 µM; 0.33% of 300,000 active; recombinant Fam108B, FP-Rh probe fluorescence polarization;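 active means inhibition above the screen mean inhibition plus 3 SD, computed separately per campaign, cut at about 18% in these data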;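 further: inhibitors lower polarization as less probe binds the enzyme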
PME-1 primary: PME-1 inhibitors via competitive probe labeling, primary screen, biochemical, fluorescence polarization, FP-Rh probe, HTS | inhibition, % at 5.9 µM | AID 2130, 2009 | Protein phosphatase methylesterase 1 (Homo sapiens), Q9Y570 | 0.53% of 320,000 active | recombinant PME-1;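 active means inhibition above the campaign mean of all compounds plus 3 SD, cut at about 26% in these data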;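 further: competitive labeling of PME-1 active site by serine hydrolase directed probe; inhibitors block probe labeling so polarization falls and inhibition rises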
Target sequence (Q9Y570 whole entry, looked up): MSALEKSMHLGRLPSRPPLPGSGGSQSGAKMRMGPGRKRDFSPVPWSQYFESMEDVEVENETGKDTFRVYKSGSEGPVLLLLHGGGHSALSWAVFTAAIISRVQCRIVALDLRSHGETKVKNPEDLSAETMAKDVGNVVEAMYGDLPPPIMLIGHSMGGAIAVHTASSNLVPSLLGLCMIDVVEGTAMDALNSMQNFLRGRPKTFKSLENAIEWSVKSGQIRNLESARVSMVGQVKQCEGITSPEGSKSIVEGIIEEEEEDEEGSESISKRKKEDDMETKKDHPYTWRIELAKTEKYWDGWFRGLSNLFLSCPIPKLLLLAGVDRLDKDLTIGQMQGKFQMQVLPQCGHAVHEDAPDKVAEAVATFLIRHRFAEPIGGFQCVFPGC
PAFAH1B3 inh: PAFAH1B3 enzyme inhibitors, primary screen, biochemical, fluorescence polarization, human. Platelet-activating factor acetylhydrolase IB subunit alpha1 (Homo sapiens), Q15102. recombinant PAFAH1B3, FP-rhodamine probe. inhibition, % at 3.39 µM. 0.28% of 340,000 active. AID 492972, 2010;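 active means inhibition above the screen-wide average of all tested compounds plus 3 SD, cut at about 25% in these data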
Target sequence (Q15102 whole entry, looked up): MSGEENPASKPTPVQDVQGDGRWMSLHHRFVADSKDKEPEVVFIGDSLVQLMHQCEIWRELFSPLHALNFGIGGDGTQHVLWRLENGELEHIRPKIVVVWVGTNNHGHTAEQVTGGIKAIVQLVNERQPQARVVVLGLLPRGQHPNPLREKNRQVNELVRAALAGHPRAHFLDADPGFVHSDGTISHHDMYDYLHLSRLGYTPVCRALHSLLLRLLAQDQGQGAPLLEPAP
pPAFAH inh: pPAFAH enzyme inhibitors, primary screen, biochemical, fluorescence polarization, human | Platelet-activating factor acetylhydrolase (Homo sapiens), Q13093 | inhibition, % at 3.39 µM | recombinant pPAFAH, FP-rhodamine probe fluorescence polarization | 1.5% of 330,000 active | AID 463082, 2010;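 active means inhibition above the mean inhibition across the screen plus 3 SD, cut at about 25% in these data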;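 further: inhibitors block binding of the rhodamine activity-based probe so polarization drops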
PAFAH2 FP inh: PAFAH2 enzyme inhibitors, primary screen, biochemical, fluorescence polarization, human; Platelet-activating factor acetylhydrolase 2, cytoplasmic (Homo sapiens), Q99487; recombinant PAFAH2, FP-rhodamine activity probe; inhibition, % at 3.39 µM; 0.99% of 340,000 active; AID 492956, 2010;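 active means inhibition above the mean over all tested compounds plus 3 SD, cut at about 30% in these data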;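 further: inhibitors block probe labeling of enzyme so polarization drops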
PAFAH1B2 inh: PAFAH1B2 enzyme inhibitors, primary screen, biochemical, fluorescence polarization, human | Platelet-activating factor acetylhydrolase IB subunit alpha2 (Homo sapiens), P68402 | recombinant PAFAH1B2, FP-rhodamine activity probe | inhibition, % at 3.39 µM | 1.2% of 340,000 active | AID 492953, 2010;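 active means inhibition above the mean of all tested compounds plus 3 SD, cut at about 24% in these data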
A number is an active result; 0 = inactive; - = not tested or not shown.

SMILES	Fam108B inh	PME-1 primary	PAFAH1B3 inh	pPAFAH inh	PAFAH2 FP inh	PAFAH1B2 inh
COc1ccc(Nc2nc(Nc3ccc(OC)cc3)nc(SC3=NCCS3)n2)cc1	0	0	0	34.2	0	0
CC(=O)c1ccccc1NC(=O)COC(=O)c1cc(C)oc1C	-	0	0	0	0	0
COc1ccc(/C=N/Nc2nc(-c3cccnc3)nc3ccccc23)cc1OC	0	0	0	0	0	0
COc1ccc(NS(=O)(=O)c2cccc(C(=O)N3CCCCCCC3)c2)cc1	-	0	0	34	0	0
Clc1ccc(CNc2nc(CN3CCOCC3)nc3scc(-c4ccccc4)c23)cc1	0	0	0	33	0	0
CC(C)C[C@@H](NC(=O)C1CCC(CNC(=O)[C@@H]2CCCN2C(=O)OC(C)(C)C)CC1)C(=O)O (some centres undefined)	-	-	0	-	0	0
O=C(N/N=C/c1ccc([N+](=O)[O-])o1)c1sc2ccccc2c1Cl	0	0	0	30.5	0	0
N#CCC(=O)Nc1ccc(C(=O)NCCC(c2ccccc2)c2ccccc2)cc1	0	0	0	34	0	0
CC(C)c1ccc(NC(=O)[C@@H]2CCC(=O)N2C2OC(=O)c3ccccc32)cc1 (some centres undefined)	0	0	0	0	0	0
COc1cc(/C=C(\C#N)c2nc3c(s2)CCCC3)ccc1O	0	0	-	35	-	-
CCOC(=O)Cc1cc(=O)n2[nH]c(-c3ccc(C)cc3)cc2n1	0	0	0	34	0	0
CC(=O)N(c1cccc(Br)c1)c1nc(C)cc(C)c1C#N	0	0	0	0	0	0
CCc1cccc(NS(=O)(=O)c2ccc3c(c2)CCC(=O)N3)c1	0	0	0	0	0	0
Cc1cc(/C=C(\C#N)C(=O)N2CCOCC2)c(C)n1C1CCCC1	0	0	0	0	0	0
O=S(=O)(c1ccccc1)c1cc(O)ccc1O	0	0	0	0	0	0
Cc1cccc(C(=O)O/N=C(\c2ccccc2)c2cccnc2)c1	0	0	0	30.0	71.7	0
COc1cc(C2C3CN(C)CC=C3C(C#N)=C(N)C2(C#N)C#N)ccc1OC(C)C (centres undefined)	0	0	0	0	0	0
CC(C)(C)S(=O)N1Cc2cn(Cc3ccccc3)c(=O)cc2[C@@H]1CCO (some centres undefined)	-	-	0	-	0	0
O=C(NCC(c1ccco1)N1CCCC1)c1cccc(S(=O)(=O)Nc2ccc(Br)cc2)c1 (centres undefined)	0	0	0	28	0	0
Cc1ccc(C(=O)NCC(c2ccc(F)cc2)N2CCOCC2)cc1S(=O)(=O)N1CCOCC1 (centres undefined)	-	-	0	-	0	0
Cc1ccc(-c2cc(C(F)F)nc(NCc3cccnc3)n2)cc1	0	0	0	25.6	0	0
Cc1ccccc1N1C(=O)c2cc(S(N)(=O)=O)c(Cl)cc2NC1C (centres undefined)	0	0	0	0	0	0
COc1cccc2c1C(=O)c1c(O)c3c(c(O)c1C2=O)C[C@@](O)(C(=O)CO)C[C@@H]3OC1CC(N)C(O)C(C)O1 (some centres undefined)	-	-	52.4	-	53.9	51.8
Cc1ccc(-c2nc3sc(C(N)=O)c(N)c3c3c2CCCC3)cc1	0	0	0	0	0	0
CCOC(=O)N1CCN(C(=O)c2ccccc2NC(C)=O)CC1	0	0	0	0	0	0
SMILES	Fam108B inh	PME-1 primary	PAFAH1B3 inh	pPAFAH inh	PAFAH2 FP inh	PAFAH1B2 inh
CCCCN(C(=O)c1cnccn1)c1c(N)n(CCC)c(=O)[nH]c1=O	-	-	0	0	0	0
O=C(c1ccco1)N1CCN(Cc2cc(=O)oc3cc(O)ccc23)CC1	-	0	0	0	0	0
COc1ccccc1OCC(=O)Nc1cc2c(cc1C(=O)O)OCCCO2	0	0	0	0	0	0
O=C(OCC(=O)N1CCc2ccccc21)c1cccnc1Cl	0	0	0	0	0	0
NNC(=O)c1cc(NS(=O)(=O)c2cccs2)cc(NS(=O)(=O)c2cccs2)c1	-	-	0	29	0	0
N#CCC(=O)Nc1ccc(C(=O)OCC(=O)Nc2ccc3ccccc3c2)cc1	-	0	0	32.6	0	0
CN1OC(COC(=O)c2ccc(Cl)cc2Cl)CC1c1ccccc1 (centres undefined)	0	0	0	25.6	0	0
CCOc1ccccc1C(=O)OCC(=O)Nc1ncc(C(F)(F)F)cc1Cl	0	0	0	27	0	0
Cc1ccc(SCC(=O)OCC(=O)N2CCN(C(=O)c3ccco3)CC2)c(C)c1	0	0	0	33.6	0	0
Cc1ccccc1OC(C)C(=O)Nc1cccnc1 (centres undefined)	0	0	0	0	0	0
O=C(Cc1c(F)cccc1Cl)NNC(=O)c1ccncc1	-	0	0	0	0	0
CCOc1cc(C(=O)OCc2cccc(OC)c2OC)ccc1OCC(=O)N1CCOCC1	0	0	0	32	0	0
Cc1noc(C)c1C(=O)NC(Cc1c[nH]c2ccccc12)C(=O)O (centres undefined)	-	-	0	0	0	0
COc1ccc(Nc2nc(OC)nc(OC)n2)cc1	0	0	0	0	0	0
CN(C)S(=O)(=O)c1cc(NC(=O)COC(=O)c2nc(Cl)ccc2Cl)ccc1Cl	-	-	0	0	0	0
CC1CCN(S(=O)(=O)c2cnc(Cl)c(Br)c2)CC1	0	0	0	0	0	26
Cc1nnc(SCC(=O)Nc2cc(C(N)=O)cc(C(N)=O)c2)n1-c1ccccc1	0	0	0	0	0	28.3
Cc1ccc(Nc2c(-c3ccccn3)nc3cc(C)ccn23)cc1	0	0	0	0	0	0
COc1cccc(Nc2nc(-c3sc(C)nc3C)cs2)c1	0	0	0	0	0	0
CSc1nc2nccc(-c3ccc(Oc4ccccc4)cc3)n2n1	0	0	0	29.6	0	0
N#Cc1cc2ccccc2nc1SCC(=O)Nc1ccccc1N1CCOCC1	0	30	0	0	0	0
CC(OC(=O)c1cc(Br)ccc1O)C(=O)Nc1ccc(S(=O)(=O)N2CCCC2)cc1 (centres undefined)	0	0	0	26.3	0	0
CC(C)(C)C#CC(CCc1ccccc1)OS(N)(=O)=O (centres undefined)	0	0	-	0	-	-
O=C(Cn1cnc2c(NCc3ccccc3)ncnc21)NCc1nc2ccccc2[nH]1	-	-	0	0	0	0

Bioassay records (PubChem)
